# Screening data (PubChem BioAssay)
# DAGLB inhibitor: blocks human DAGLB lipase activity; actives 0.059% (n = 340,000); inhibition, % at 5.17 µM; HEK293T DAGLB membrane lysate, EnzChek fluorogenic substrate; AID 504411; Q8NCG7; in the data active means inhibition above about 34%
# hiPSC survival: enhancers of human iPSC single-cell survival; survival enhancement, % at 20 µM; actives 0.044% (n = 360,000); hiPSC single-cell survival, ATPlite luminescence; 100% = ROCK inhibitor wells, 0% = DMSO; in the data active means survival enhancement above about 18%;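 further: cells exposed to compounds for 16 hours before the ATP read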
# TMEM16A act: activators or potentiators of mouse TMEM16A chloride channel. HEK293 TMEM16A/YFP-H148Q/I152L, iodide quench fluorescence; stronger effect = lower value. B-score at 10 µM. actives 0.3% (n = 340,000);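 active means fluorescence-ratio B-score plate-corrected deviation score at least 3 library SD below zero, with starting fluorescence score within 5 deviations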;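 further: channel opened by trigger with iodide after compound preincubation; score built on the fluorescence ratio of max minus min over baseline; more negative score means more quench and so TMEM16A activation or potentiation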
# ABCB6 inh MLPCN: human ABCB6 transporter inhibition; fluorescence ratio to DMSO, % at 10 µM; actives 0.19% (n = 360,000); AID 602162; K562-ABCB6 porphyrin accumulation, flow cytometry, 1 h; stronger effect = lower value;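 active means fluorescence ratio to DMSO below 75%, the collection mean minus 3 SD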;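 further: signal is porphyrin accumulated inside mitochondria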
# Target sequence (Q9NP58 whole entry, looked up): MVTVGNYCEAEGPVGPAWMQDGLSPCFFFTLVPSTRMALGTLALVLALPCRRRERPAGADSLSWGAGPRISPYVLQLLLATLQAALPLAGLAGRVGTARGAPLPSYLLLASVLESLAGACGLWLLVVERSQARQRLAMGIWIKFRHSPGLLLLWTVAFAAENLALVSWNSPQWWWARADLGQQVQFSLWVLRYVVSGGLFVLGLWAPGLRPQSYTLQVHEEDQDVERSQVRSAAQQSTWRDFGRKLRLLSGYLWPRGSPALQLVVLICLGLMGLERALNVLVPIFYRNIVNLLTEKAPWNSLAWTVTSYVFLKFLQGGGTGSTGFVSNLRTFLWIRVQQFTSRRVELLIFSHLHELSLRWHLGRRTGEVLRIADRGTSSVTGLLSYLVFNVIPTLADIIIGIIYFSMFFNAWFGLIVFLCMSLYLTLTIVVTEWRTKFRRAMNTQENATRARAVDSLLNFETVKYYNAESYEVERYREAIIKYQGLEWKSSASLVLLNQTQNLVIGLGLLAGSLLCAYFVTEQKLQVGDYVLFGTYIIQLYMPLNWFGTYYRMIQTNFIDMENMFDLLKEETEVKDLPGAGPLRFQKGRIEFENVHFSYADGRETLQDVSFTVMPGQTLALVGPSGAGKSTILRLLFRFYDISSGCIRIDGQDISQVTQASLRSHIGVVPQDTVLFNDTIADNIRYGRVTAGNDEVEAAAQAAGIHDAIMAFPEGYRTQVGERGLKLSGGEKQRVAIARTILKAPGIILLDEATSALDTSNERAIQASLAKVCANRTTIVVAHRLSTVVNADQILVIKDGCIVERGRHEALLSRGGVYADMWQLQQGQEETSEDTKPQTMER
# ANO1 block: inhibitors of mouse TMEM16A calcium-activated chloride channel; Q8BHY3; HEK293 TMEM16A/YFP iodide influx fluorescence, ionomycin; normalized B-score (activity score, 25-100; higher = stronger inhibition) at 10 µM; actives 1.2% (n = 310,000); AID 588511;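 active means ratio plate-corrected score three or more library SD toward inhibition, starting fluorescence score within five deviations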;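 further: score derived from kinetic fluorescence span divided by baseline fluorescence per well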
# A number is an active result; – = inactive; · = no result given. This is a sample that favours compounds with a hit; in the whole collection about 1.5% have one here.
SMILES,DAGLB inhibitor,hiPSC survival,TMEM16A act,ABCB6 inh MLPCN,ANO1 block
O=c1ccoc2ccccc12,·,–,·,–,·
Nc1nc2c(s1)CCc1ccccc1-2,–,–,–,–,–
CCOC(=O)c1sc(=S)n(C)c1NC(=O)c1ccc(OC)cc1,–,–,–,–,–
O=C(O)c1ccc(Cl)c(NCc2cccnc2)c1,–,–,–,–,–
Cc1ccc(/C=C2/SC(=S)N(CCCC(=O)Nc3cc([N+](=O)[O-])ccc3O)C2=O)cc1,–,–,–,–,–
CCn1c(COc2cccc3ccccc23)nnc1SCC(=O)OC1CCCCC1,–,–,–,–,100
CSc1cccc(NC(=S)N2CCC(c3ccccc3)C2)c1 (stereo unspecified),–,–,–,–,–
Cc1ccc2c(c1)c1c(n2CC(O)Cn2c(C)nc3ccccc32)/C(=N\O)CCC1 (stereo unspecified),–,–,-12,–,100
CCCCn1c(NC(=O)c2ccc(Br)o2)c(S(=O)(=O)c2ccccc2)c2nc3ccccc3nc21,–,–,–,–,100
Cc1c(-c2c(C#N)c(N)nc3c2CCCCCC3)cnn1C,–,–,–,–,–
CN(C)c1cccc(CNC(=O)c2csc(COCCO)n2)c1,·,–,·,–,·
CC(C)CCN1C(=O)c2cccc3c(N)ccc(c23)C1=O,–,–,–,–,–
O=C(c1cccc(S(=O)(=O)Nc2ccccc2Cl)c1)N1CCCCCC1,–,–,–,–,–
CCOC(=O)c1cnc2ccc(OCC)cc2c1NCc1cccnc1,–,–,–,–,–
COc1cc([N+](=O)[O-])ccc1NC(=S)NNC(=O)c1ccc2c(c1)OCO2,–,–,–,–,100
Cn1c(=O)n(C)c2cc(S(=O)(=O)N3CCCCC3)ccc21,–,–,–,–,–
O=C(CCCSc1ccccc1)Nc1cccc(CO)c1,–,–,–,–,–
COc1ccc(NC(=O)c2c(Nc3ccccc3)sc(C(=O)c3ccc(F)cc3)c2N)cc1,–,–,–,–,100
O=C(c1ccco1)N1CCN(C(=O)C(c2ccccc2)c2ccccc2)CC1,–,–,–,–,–
O=C(Nc1ccc(Br)c2ccccc12)c1ccc2ccccc2c1O,–,–,–,–,100
CCCNC(=O)NC(=O)CN1C(=O)NC(C)(c2ccc3ccccc3c2)C1=O (stereo unspecified),–,–,–,–,–
CSc1ccc(/C=C/C(=O)NC(=O)c2ccccc2O)cc1,–,–,–,–,25
CCC1C(=O)CC(c2ccc([N+](=O)[O-])cc2)NC1c1ccc([N+](=O)[O-])cc1 (stereo unspecified),–,–,-5.53,–,–
NS(=O)(=O)c1ccc(-c2ccc(/C=C3\SC(=S)N(C4CCS(=O)(=O)C4)C3=O)o2)cc1 (stereo unspecified),–,–,-5,–,–
Cc1ccccc1OCc1nnc(SCC(=O)Nc2ccc3nc(SCC(=O)NC(C)(C)C)sc3c2)n1C,–,–,–,–,100
SMILES,DAGLB inhibitor,hiPSC survival,TMEM16A act,ABCB6 inh MLPCN,ANO1 block
O=c1cc(-c2c(F)c(F)c(F)c(F)c2F)oc2c(F)c(F)c(F)c(F)c12,·,·,·,·,25
O=C(Cn1cc(C(=S)N2CCOCC2)c2ccccc21)N1CCOCC1,–,–,–,–,–
CC(C)C[C@@]12C(=O)N(c3cccc(Br)c3)C(=O)N1[C@H](c1ccc(F)cc1)[C@@H]1C(=O)N(C3CCCCC3)C(=O)[C@@H]12,–,–,-7.61,–,–
O=C(COC(=O)c1ccccc1C(=O)c1ccc(Cl)c([N+](=O)[O-])c1)NC1CC1,–,36,–,–,–
COc1cccc(C(O)c2ncc(-c3ccc(C(F)(F)F)cc3)[nH]2)c1 (stereo unspecified),·,–,·,–,·
COc1cc(C(=O)N(C)CCOc2ccccc2)ccc1OCC(=O)Nc1cccc(C(F)(F)F)c1,–,–,–,–,100
COc1ccccc1NC(=O)C(CC(C)C)NC(=O)C1CCCCC1 (stereo unspecified),–,–,–,–,–
CCOC(=O)c1sc(=S)n(C)c1NC(=O)c1ccc(C(C)(C)C)cc1,–,–,–,–,25
O=C(COc1ccccc1)Nc1nc(-c2cccnc2)cs1,–,–,–,–,·
C/C(=C\C(=O)c1ccc(Br)cc1)NCc1ccc(C)cc1,–,–,–,–,100
CCCCCCCCC[n+]1cccc2c3ccccc3ccc21,–,–,–,–,100
Cc1ccc(S(=O)(=O)Nc2ccc(S(=O)(=O)Nc3nccs3)cc2)c([N+](=O)[O-])c1,–,–,–,–,–
C=CCNc1nc(C(=O)OCC)nc2ccccc12,–,–,–,–,100
Cc1ccccc1CN1C(=O)c2ccccc2C1c1nnnn1C(C)C (stereo unspecified),·,–,·,–,·
Cc1ccc(O)c(O)c1,·,·,·,·,–
CCOC(=O)c1c(NC(=O)c2ccc(C)cc2)sc2c1CC(C)(C)OC2,–,–,–,–,25
FC(F)(F)c1cccc(NC(=S)Nc2ccc(Cl)cc2Cl)c1,–,–,–,–,100
Cc1cccc(C)c1-n1cccc1/C=C1\SC(=S)N(c2cccc(C(=O)O)c2)C1=O,–,–,–,–,100
CC1(C)Cc2ccccc2-c2nnc(SCC(=O)N3CCN(c4ccccc4)CC3)n21,–,–,–,–,25
CCCCCCSc1nnc(-c2cnn(-c3ccccc3)c2-n2cccc2)n1C,–,–,–,–,100
C[C@H](CO)N1C[C@H](C)[C@@H](CN(C)S(=O)(=O)c2cccs2)Oc2ccc(NC(=O)c3ccncc3)cc2C1=O,–,–,–,–,·
CC1CCCCN1C(=O)c1cc(-c2ccc3c(c2)OCO3)on1 (stereo unspecified),–,–,–,–,–
Cc1ccc(O)c(C2=NNC(c3ccc(Cl)cc3)C2)c1 (stereo unspecified),–,–,–,–,–
Cc1ccc(S(=O)(=O)c2c(N)n(CCN3CCOCC3)c3nc4ccccc4nc23)cc1C,–,–,-20,–,–
Cn1c(=O)c(C(=O)c2ccccc2)nc2ccccc21,–,–,–,–,–
SMILES,DAGLB inhibitor,hiPSC survival,TMEM16A act,ABCB6 inh MLPCN,ANO1 block
CC(Sc1nnc2c(n1)[nH]c1ccccc12)C(=O)N(C)C1CCCCC1 (stereo unspecified),–,–,–,–,100
O=C(NCCOc1ccccc1)[C@@H]1CCCN1C(=O)c1cccs1,–,–,–,–,·
COC(=O)c1c(NC(=O)CCc2ccc(C)o2)sc(C)c1C,–,–,–,–,100
Oc1ccc(Cl)cc1Cc1cc(Cl)ccc1O,–,–,–,–,100
Cc1ccc(S(=O)(=O)N2CCN(c3nn(C)c(=O)n(C)c3=O)CC2)cc1C,–,–,–,–,·
C#CCOCCOCCOCCNc1nc(N2CCN(C(=O)CCCCCCCCCCNC(=O)[C@@H](CCC(=O)O)n3cc(CCCCCN)nn3)CC2)nc(N2CCN(C(=O)CCCCCCCCCCNC(=O)[C@H](CCCCN)n3cc(C[C@@H](C)CC)nn3)CC2)n1,–,–,-5.7,–,100
CCOC(=O)c1ccccc1NS(=O)(=O)c1ccc(C)cc1,–,–,–,–,–
O=C(CSS(=O)(=O)O)N1CCN(C(=O)c2ccoc2)CC1,–,–,–,–,–
